Assay [1] is described as follows: qHTS assay to identify small molecule agonists of H2AX (AID 1224845; active = well fitted activation curve with a large enough effect in the signal ratio in the repeat runs, not every such curve was filed as active; the % refers to the signal ratio; note: % is set by controls: 0 for no effect and ±100 for the full control effect). An outline of the steps: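 Phospho-H2AX Ser139 measured by HTRF (ex 320 nm; em 665 and 620 nm) after 24 hr antibody incubation. Compounds, 15 concentrations, 0.76% DMSO, were applied to CHO-K1 cells for 3hr at 37C before lysis.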
In general terms: Quantitative high-throughput screening tests each substance at several concentrations.

Assay [2] is described as follows: qHTS assay to identify small molecule agonists of the hypoxia (HIF-1) signaling pathway (AID 1224846; active = well fitted activation curve with a large enough effect in the signal ratio in the repeat runs, not every such curve was filed as active; the % refers to the signal ratio; note: % is set by controls: 0 for no effect and ±100 for the full control effect). The gist of the method: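 Cell line: CellSensor HRE-bla ME-180; 2,000 cells/well; 0.5% dialyzed FBS; 5 h preincubation; DMSO compound pin transfer; 17 h, 37C, 5% CO2; CCF4-AM added; bla FRET signal scored for activation.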
Assay [3] is described as follows: qHTS assay to identify small molecule agonists of H2AX - cell viability counter screen (AID 1224847; calls by dose curve; note: nearly all actives have a fitted effect of over 30% in size; note: potency is the fitted concentration of half-maximal effect). An outline of the steps: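 Read-out: CellTiter-Glo luminescence, 30 min RT. Cells: wild-type CHO-K1, 1000/well, 10% FBS, plated overnight at 37C. Treatment: 15 concentrations, 3 hr, 37C, 0.76% DMSO.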
Assay [4] is described as follows: qHTS assay to identify small molecule antagonists of the estrogen related receptor (ERR) signaling pathway from Tox21 library (AID 1224848). Note: % is set by controls: 0 for no effect and ±100 for the full control effect; nearly all actives have a fitted effect of over 50% in size. The gist of the method:
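Reading was by luminescence 30 min after ONE-Glo addition. Before that, ERR cells at 2,000 per well had rested 6 h at 37 C/5% CO2 and then received pin-tooled compounds in DMSO for 18 h at 37 C.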

Assay [5] is described as follows: qHTS assay to identify small molecule agonists of the estrogen related receptor (ERR) signaling pathway from Tox21 library (AID 1224849; calls by dose curve; note: % is set by controls: 0 for no effect and ±100 for the full control effect; nearly all actives have a fitted effect of over 15% in size). Conditions: ERR reporter cell line, ONE-Glo luciferase, 18 h; at 92.4 µM (top of the series) unless noted. An outline of the steps: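 ERR cells, 6 h pre-incubation 37 C/5% CO2; cpd in DMSO pinned; 18 h 37 C; ONE-Glo added, 30 min RT; luminescence read. Agonist mode, qHTS.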

The nature of assay [6]: qHTS RealTime-Glo MT Cell Viability Assay in HepG2 cells - 24 hour (AID 1224867). Note: nearly all actives have a fitted effect of over 50% in size. Note: potency is the fitted concentration of half-maximal effect. An outline of the steps: (§1)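 Compound treatment began 5 h after plating HepG2 cells (600/well) with NanoLuc luciferase and prosubstrate. Plates stayed at 37 C for 40 h; luminescence was captured at six time points, 0 h through 40 h.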
A short description of assay [7]: qHTS RealTime-Glo MT Cell Viability Assay in HEK293 cells - 32 hour (AID 1224868). Note: nearly all actives have a fitted effect of over 50% in size. Note: potency is the fitted concentration of half-maximal effect. An outline of the steps:
(§2)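 Quantitative high-throughput screen of the Tox21 10K library in HEK293: cells and RealTime-Glo reagents plated together, compound added at 5 h, luminescence monitored through 40 h at 37 C.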

Assay [8] is described as follows: A CellTox Green Cytotoxicity Assay to monitor cytotoxicity in HEK293 cells - 0 hour (AID 1224869). Note: % is set by controls: 0 for no effect and ±100 for the full control effect; nearly all actives have a fitted effect of over 50% in size. The gist of the method:
(§3)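 Nonlytic real-time cytotoxicity: HEK293 + CellTox Green reagent plated, 5 h preincubation, pintool compound addition (23 nL in DMSO), 37 C for 40 h, fluorescence measured at successive time points.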

Assay [9] is described as follows: A CellTox Green Cytotoxicity Assay to monitor cytotoxicity in HEK293 cells - 40 hour (AID 1224871). Note: nearly all actives have a fitted effect of over 45% in size. Note: potency is the fitted concentration of half-maximal effect. An outline of the steps:
as §3

Assay [10] in a line: qHTS RealTime-Glo MT Cell Viability Assay in HEK293 cells - 16 hour (AID 1224872). Note: nearly all actives have a fitted effect of over 50% in size. Note: potency is the fitted concentration of half-maximal effect. The gist of the method:
as §2

A short description of assay [11]: qHTS RealTime-Glo MT Cell Viability Assay in HepG2 cells - 8 hour (AID 1224873). Note: nearly all actives have a fitted effect of over 55% in size. Note: potency is the fitted concentration of half-maximal effect. The gist of the method: (§4)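 Real-time viability: cells seeded at 600 per well together with NanoLuc and cell-permeant prosubstrate, compounds added after 5 h incubation. Luminescence tracked at 0, 8, 16, 24, 32 and 40 h of exposure.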
The nature of assay [12]: qHTS RealTime-Glo MT Cell Viability Assay in HEK293 cells - 40 hour (AID 1224874). For max response: % is set by controls: 0 for no effect and ±100 for the full control effect. Note: nearly all actives have a fitted effect of over 50% in size. Note: potency is the fitted concentration of half-maximal effect. Conditions: RealTime-Glo luminescence; max response: stronger effect = lower value. An outline of the steps: (§5)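 Cells were seeded together with NanoLuc luciferase and a prosubstrate that viable cells reduce to a luciferase substrate. After a 5 h incubation at 37 C/5% CO2, compounds were added and luminescence was measured repeatedly during 40 h of treatment.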

Assay [13] can be described thus: A CellTox Green Cytotoxicity Assay to monitor cytotoxicity in HEK293 cells - 24 hour (AID 1224875). For activity change: % is set by controls: 0 for no effect and ±100 for the full control effect. Note: nearly all actives have a fitted effect of over 45% in size. Note: potency is the fitted concentration of half-maximal effect. The gist of the method:
as §3

Assay [14] can be described thus: A CellTox Green Cytotoxicity Assay to monitor cytotoxicity in HepG2 cells - 16 hour (AID 1224876). Note: nearly all actives have a fitted effect of over 45% in size. Note: potency is the fitted concentration of half-maximal effect. The gist of the method: (§6)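 Read-out is fluorescence of a cyanine dye excluded from live cells that stains DNA of dead HepG2 cells, with signal proportional to cytotoxicity. Plates were read at 0, 8, 16, 24, 32 and 40 h after compound addition.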
Assay [15] in a line: qHTS RealTime-Glo MT Cell Viability Assay in HepG2 cells - 32 hour (AID 1224877). Note: nearly all actives have a fitted effect of over 55% in size. Note: potency is the fitted concentration of half-maximal effect. An outline of the steps:
as §1

Assay [16] can be described thus: A CellTox Green Cytotoxicity Assay to monitor cytotoxicity in HepG2 cells - 40 hour (AID 1224879). Note: nearly all actives have a fitted effect of over 40% in size. Note: potency is the fitted concentration of half-maximal effect. An outline of the steps: as §6
Assay [17] can be described thus: qHTS RealTime-Glo MT Cell Viability Assay in HEK293 cells - 0 hour (AID 1224880). Note: top concentration of the series differs between compounds; % is set by controls: 0 for no effect and ±100 for the full control effect; nearly all actives have a fitted effect of over 45% in size. An outline of the steps:
as §5

The nature of assay [18]: qHTS RealTime-Glo MT Cell Viability Assay in HepG2 cells - 40 hour (AID 1224870). Note: nearly all actives have a fitted effect of over 50% in size. Note: potency is the fitted concentration of half-maximal effect. The gist of the method:
as §4

Assay [19] is described as follows: A CellTox Green Cytotoxicity Assay to monitor cytotoxicity in HepG2 cells - 24 hour (AID 1224878). Note: nearly all actives have a fitted effect of over 45% in size. Note: potency is the fitted concentration of half-maximal effect. The gist of the method: as §6
Assay [20] can be described thus: qHTS assay to identify small molecule agonists of the hypoxia (HIF-1) signaling pathway - cell viability counter screen (AID 1224844; calls by dose curve). An outline of the steps: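 ME-180 HRE-bla cells, 2,000/well, 0.5% dialyzed FBS; 5 hr settle, 17 hr compound at 37C/5% CO2; CCF4-AM reporter read first, then CellTiter-Glo luminescence after 30 min RT.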

Structures are written as SMILES. Unmarked numbers belong to inactive results. Inconclusive results are not listed. Calls of active or inactive are those of the source. Unless noted, calls come from the whole dose curve; as a rule, active = well fitted curve in the direction sought with a large enough effect in the repeat runs; inconclusive = weak or mixed curves; inactive = no such curve, though single readings can be large; an effect the other way counts as inactive or inconclusive.

In the case of `COP(=S)(OC)Oc1nc(Cl)c(Cl)cc1Cl`, the Potency entry in assay [1], in assay [2], in assay [3], in assay [4], in assay [6] and in assay [7] was “inactive” in each case. Also, the Potency result in assay [8], in assay [9], in [10], in assay [11], in assay [13] and in assay [14] was “inactive” throughout. Moreover, the Potency result in [15], in assay [16] and in [17] was “inactive” each time. In addition, the activity change, positive = activation in assay [5] is -11.3%. Besides, the max response in assay [12] is -0.946%.
For the molecule `O=[N+]([O-])c1ccc(CCl)cc1`, the Potency entry in assay [1], in assay [2], in assay [3], in assay [6], in assay [8] and in [18] was “inactive” throughout. Besides, the Potency result in [9], in assay [10], in [11], in [13], in [14] and in [15] was “inactive” throughout. The Potency result in assay [16] and in assay [17] was “inactive” in each case.
For `CN(C)CCc1c[nH]c2ccccc12`, the Potency result in assay [1], in assay [2], in assay [3], in assay [6], in assay [7] and in [8] was “inactive” in each case. Besides, the Potency entry in assay [18], in assay [9], in assay [10], in [11], in [13] and in assay [14] was “inactive” each time. Further, the Potency entry in assay [15], in [19], in assay [16] and in assay [17] was “inactive” in each case. Besides, the max response in assay [12] was -4.01%.
As for `O=[N+]([O-])c1cc(C(F)(F)F)c(Cl)c([N+](=O)[O-])c1Nc1ncc(C(F)(F)F)cc1Cl`, the Potency is 6.92 µM (active) in assay [20]; 50.5 µM (active) in assay [3]; 21.9 µM (active) in assay [6]; 1.74 µM (active) in assay [7]; 11 µM (active) in [18]; 24.5 µM (active) in assay [9]. In addition, the Potency in [10] was 2.75 µM (active); in [11], 24.5 µM (active); in assay [12], 1.55 µM (active); in assay [13], 38.9 µM (active); in assay [14], 43.6 µM (active); in [15], 17.4 µM (active). The Potency is 12.3 µM (active) in assay [19] and 3.89 µM (active) in [16]. The Potency result in assay [8] and in assay [17] was “inactive” throughout.
Regarding `CC(C)=CC1C(C(=O)OC(C#N)c2cccc(Oc3ccccc3)c2)C1(C)C` (stereo unspecified), the Potency result in assay [1], in [2], in assay [3], in assay [6], in [7] and in assay [8] was “inactive” each time. Further, the Potency result in [18], in assay [9], in assay [10], in assay [11], in assay [13] and in assay [14] was “inactive” in each case. Moreover, the Potency result in assay [15], in assay [16] and in assay [17] was “inactive” in each case. The activity change, positive = activation in assay [5] is -9.74%.
Take `CC(C)c1c(CN(C)C(C)Cc2ccccc2)n(C)n(-c2ccccc2)c1=O` (stereo unspecified): the Potency result in assay [1], in assay [2], in [3], in assay [6], in assay [8] and in [18] was “inactive” in each case. For the same molecule, the Potency entry in [9], in assay [11], in assay [13], in [14], in [15] and in assay [19] was “inactive” each time. Further, the Potency result in assay [16] and in [17] was “inactive” in each case.
As for `CCN(CC)CCc1c[nH]c2ccccc12`, the Potency entry in assay [1], in assay [2], in assay [3], in assay [6], in assay [7] and in assay [8] was “inactive” each time. In addition, the Potency result in [18], in [9], in assay [10], in assay [11], in [13] and in assay [14] was “inactive” in each case. Also, the Potency entry in assay [15], in assay [19], in assay [16] and in assay [17] was “inactive” in each case. Further, the max response in assay [12] is 6.8%.
